# Reference: the antibiotic and cytotoxicity screens of Wong et al. (2023)
# About 1,500 (3.8%) of roughly 39,000 compounds were called active. Only a selection was taken, and actives are over-represented in it overall.
# Test system: HSkMC (human skeletal muscle cells)
# Assay: cytotoxicity call (relative viability < 0.9)
# Settings: 10 µM
row,SMILES,cytotoxicity call
1,C[C@@H]1CN([C@H](C)CO)C(=O)c2cc(NC(=O)Nc3ccc(C(F)(F)F)cc3)ccc2O[C@H]1CN(C)C(=O)NC1CCCCC1,inactive
2,CC(C)NC(=O)N(C)C[C@@H]1OCCCC[C@@H](C)Oc2ccc(NS(=O)(=O)c3cn(C)cn3)cc2C(=O)N([C@@H](C)CO)C[C@H]1C,inactive
3,COc1ccc(S(=O)(=O)Nc2ccc3c(c2)C(=O)N([C@@H](C)CO)C[C@@H](C)[C@H](CN(C)Cc2ccc(-c4ccccc4)cc2)O3)cc1,active
4,COc1ccccc1C#Cc1ccc2c(c1)O[C@@H](CN(C)Cc1ccncc1)[C@H](C)CN([C@H](C)CO)S2(=O)=O,active
5,C[C@H]1CN([C@@H](C)CO)C(=O)c2cc(C#Cc3ccccc3F)cnc2O[C@H]1CN(C)C(=O)Cc1cccnc1,inactive
6,C[C@H](CO)N1C[C@H](C)[C@@H](CN(C)Cc2ccc(-c3ccccc3)cc2)Oc2ccc(NS(=O)(=O)c3ccc(Cl)cc3)cc2C1=O,active
7,C[C@H]1CN([C@@H](C)CO)C(=O)c2c(c3ccccc3n2C)-c2ccccc2CO[C@@H]1CN(C)C(=O)NC1CCCCC1,inactive
8,O=C(C[C@@H]1CC[C@@H]2[C@H](COC[C@@H](O)CN2S(=O)(=O)c2ccc(Cl)cc2)O1)NCC1CCCCC1,inactive
9,CN(C)CCCC1(c2ccc(F)cc2)OCc2cc(C#N)ccc21.O=C(O)C(=O)O (stereo unspecified),inactive
10,C[C@H]1CN([C@@H](C)CO)C(=O)c2c(c3ccccc3n2C)-c2ccccc2CO[C@@H]1CN(C)Cc1ccccc1C(F)(F)F,active
11,C[C@@H]1CN([C@H](C)CO)C(=O)Cc2cc(NC(=O)Nc3ccc(F)cc3)ccc2O[C@@H]1CN(C)Cc1ccc(-c2ccccc2)cc1,inactive
12,CC1(C)CCC(c2ccc(Cl)cc2)=C(CN2CCN(c3ccc(C(=O)NS(=O)(=O)c4ccc(N[C@H](CCN5CCOCC5)CSc5ccccc5)c(S(=O)(=O)C(F)(F)F)c4)cc3)CC2)C1,active
13,C[C@@H]1CCCCO[C@@H](CN(C)C(=O)CCC(F)(F)F)[C@@H](C)CN([C@@H](C)CO)C(=O)c2cc(NC(=O)CCC(F)(F)F)ccc2O1,inactive
14,O=C(N1CCOCC1)[C@]1(CCS(=O)(=O)c2ccccc2)N=C(c2ccc(OCCCO)cc2)O[C@@H]1c1ccccc1,inactive
15,CN(C)CC#Cc1ccc([C@@H]2[C@H](CO)N3CCCCN(C(=O)CN(C)C)C[C@@H]23)cc1,inactive
16,C[C@H]1CCCCO[C@H](CN(C)C(=O)Nc2ccccc2)[C@@H](C)CN([C@@H](C)CO)C(=O)c2cc(NC(=O)CCC(F)(F)F)ccc2O1,inactive
17,CN1C2=CC(=O)/C(=N\NC(N)=O)C=C2C[C@H]1S(=O)(=O)O,inactive
18,CC(C)N1C[C@H](C)[C@@H](CN(C)Cc2ccc(Oc3ccccc3)cc2)Oc2c(NC(=O)C3CCN(C)CC3)cccc2C1=O,inactive
19,COc1ccc(NC(=O)N(C)C[C@H]2OCCCC[C@H](C)Oc3ccc(NC(=O)c4ccccc4)cc3C(=O)N([C@H](C)CO)C[C@H]2C)cc1,inactive
20,C[C@@H]1CCCCO[C@H](CN(C)C(=O)Nc2cccc3ccccc23)[C@H](C)CN([C@H](C)CO)C(=O)c2cc(NS(C)(=O)=O)ccc2O1,inactive
21,C[C@H](CO)N1C[C@H](C)[C@H](CN(C)Cc2ccncc2)OCCCC[C@H](C)Oc2ccc(NC(=O)Cc3ccccc3)cc2C1=O,inactive
22,C[C@H]1CN([C@@H](C)CO)C(=O)c2cc(NC(=O)Nc3ccc(C(F)(F)F)cc3)ccc2O[C@H]1CN(C)Cc1ccc(C(F)(F)F)cc1,active

row,SMILES,cytotoxicity call
1,COc1ccc(NC(=O)Nc2ccc3c(c2)C(=O)N([C@@H](C)CO)C[C@H](C)[C@H](CN(C)Cc2ccc4c(c2)OCO4)OCCCC[C@@H](C)O3)cc1,inactive
2,COc1cc(C=CC(=O)O)cc(OC)c1OC,inactive
3,CC(C)NC(=O)N1Cc2cc(C(=O)NC3Cc4ccccc4C3)nc(-c3cccc(-c4cccnc4)c3)c2[C@@H]1CCO,active
4,COc1ccc(S(=O)(=O)N(C)C[C@H]2Oc3ccc(NC(=O)CCCN(C)C)cc3CC(=O)N([C@H](C)CO)C[C@@H]2C)cc1,inactive
5,O=C(OCC1OC(OC(=O)c2cc(O)c(O)c(OC(=O)c3cc(O)c(O)c(O)c3)c2)C(OC(=O)c2cc(O)c(O)c(OC(=O)c3cc(O)c(O)c(O)c3)c2)C(OC(=O)c2cc(O)c(O)c(OC(=O)c3cc(O)c(O)c(O)c3)c2)C1OC(=O)c1cc(O)c(O)c(OC(=O)c2cc(O)c(O)c(O)c2)c1)c1cc(O)c(O)c(OC(=O)c2cc(O)c(O)c(O)c2)c1 (stereo unspecified),inactive
6,Cc1noc(C)c1S(=O)(=O)Nc1ccc2c(c1)CC(=O)N([C@@H](C)CO)C[C@@H](C)[C@H](CN(C)C(=O)NC(C)C)O2,inactive
7,COc1ccc(NC(=O)Nc2ccc3c(c2)CC(=O)N([C@H](C)CO)C[C@@H](C)[C@H](CN(C)Cc2ccc(Cl)c(Cl)c2)O3)cc1,inactive
8,CCCCn1c(-c2ccccc2)nc(-c2ccccc2)c1CN(Cc1ccc2c(c1)OCO2)Cc1ccc2c(c1)OCO2,inactive
9,C[C@@H]1CN([C@@H](C)CO)C(=O)c2cccc(NC(=O)Nc3ccc(C(F)(F)F)cc3)c2O[C@@H]1CN(C)S(=O)(=O)c1ccc(Cl)cc1,inactive
10,C[C@@H]1CN([C@@H](C)CO)C(=O)c2cc(NC(=O)c3ccccc3)ccc2O[C@@H](C)CCCCO[C@H]1CN(C)CC1CCCCC1,inactive
11,COCC(=O)Nc1ccc2c(c1)OC[C@@H](C)N(C(=O)c1ccccc1F)C[C@H](C)[C@@H](OC)CN(C)C2=O,inactive
12,Cc1noc(C)c1NC(=O)Nc1cccc2c1O[C@@H](CN(C)C(=O)NC(C)C)[C@H](C)CN([C@@H](C)CO)C2=O,inactive
13,C[C@@H]1CCCCO[C@H](CN(C)Cc2ccc(C(F)(F)F)cc2)[C@H](C)CN([C@@H](C)CO)C(=O)c2cc(NC(=O)Nc3ccc(C(F)(F)F)cc3)ccc2O1,active
14,O=C1C=CC(=O)N1c1ccc(O)cc1,active
15,C[C@H](CO)N1C[C@H](C)[C@H](CN(C)Cc2ccc(Cl)c(Cl)c2)OCCCC[C@H](C)Oc2ccc(NC(=O)c3ccccc3)cc2C1=O,inactive
16,C[C@H](CO)N1C[C@H](C)[C@@H](CN(C)Cc2ccc(-c3ccccc3)cc2)Oc2ccc(NC(=O)Nc3cccc4ccccc34)cc2C1=O,inactive
17,C[C@H]1CCCCO[C@@H](CN(C)CC2CCCCC2)[C@@H](C)CN([C@@H](C)CO)C(=O)c2cc(NC(=O)Nc3cccc4ccccc34)ccc2O1,inactive
18,COc1ccccc1C#Cc1cnc2c(c1)C(=O)N([C@H](C)CO)C[C@@H](C)[C@@H](CN(C)S(=O)(=O)c1cn(C)cn1)O2,inactive
19,C[C@H](CO)N1C[C@H](C)[C@@H](CN(C)C(=O)NC2CCCCC2)Oc2ccc(NC(=O)Nc3cccc4ccccc34)cc2C1=O,inactive
20,Cc1noc(C)c1S(=O)(=O)Nc1ccc2c(c1)CC(=O)N([C@H](C)CO)C[C@@H](C)[C@H](CN(C)Cc1ccc(-c3ccccc3)cc1)O2,inactive
21,C[C@H](CO)N1C[C@H](C)[C@@H](CN(C)Cc2ccc(Cl)c(Cl)c2)Oc2c(NC(=O)Nc3ccc4c(c3)OCO4)cccc2C1=O,active
22,C[C@H]1CN([C@@H](C)CO)C(=O)c2ccccc2-c2ccccc2CO[C@H]1CN(C)Cc1ccccc1C(F)(F)F,inactive

row,SMILES,cytotoxicity call
1,C[C@@H]1CCCCO[C@H](CN(C)CC2CCCCC2)[C@H](C)CN([C@H](C)CO)C(=O)c2cc(NC(=O)Nc3ccc(F)cc3)ccc2O1,active
2,CCCCCN1CC=C[C@]23O[C@@H]4/C=C/CCC(=O)N(C)[C@H](C)[C@@H](c5ccccc5)OC(=O)[C@@H]4[C@H]2C(=O)N(c2ccccc2Cl)[C@@H]3C1=O,inactive
3,COc1ccc(NC(=O)Nc2ccc3c(c2)C(=O)N([C@@H](C)CO)C[C@H](C)[C@H](CN(C)Cc2ccc(C(F)(F)F)cc2)OCCCC[C@H](C)O3)cc1,inactive
4,C[C@@H]1CN([C@H](C)CO)C(=O)c2cc(NS(=O)(=O)c3ccccc3)ccc2O[C@@H]1CN(C)Cc1ccc(Oc2ccccc2)cc1,active
5,C[C@H](CO)N1C[C@H](C)[C@@H](CN(C)C(=O)Nc2ccccc2F)Oc2ncc(Br)cc2C1=O,inactive
6,CCC(=O)OCN1C(=O)C=CC1=O,inactive
7,C[C@H](CO)N1C[C@H](C)[C@H](CN(C)C(=O)Nc2ccccc2)Oc2ncc(-c3cccc(C(F)(F)F)c3)cc2C1=O,inactive
8,CCC(=O)N(C)C[C@H]1Oc2ncc(C#C[C@@H](C)O)cc2C(=O)N([C@H](C)CO)C[C@@H]1C,inactive
9,COc1ccc(NC(=O)Nc2ccc3c(c2)CC(=O)N([C@@H](C)CO)C[C@H](C)[C@H](CN(C)Cc2ccc(-c4ccccc4)cc2)O3)cc1,inactive
10,COc1ccc(NC(=O)N(C)C[C@H]2Oc3ccc(NC(=O)CCCCCC(=O)Nc4ccccc4N)cc3C(=O)N([C@@H](C)CO)C[C@@H]2C)cc1,inactive
11,C[C@H](CO)N1C[C@H](C)[C@@H](CN(C)C(=O)Cc2ccccn2)Oc2cc(-c3cccc(C(=O)N(C)C)c3)ccc2S1(=O)=O,inactive
12,COc1ccc(C#Cc2cnc3c(c2)C(=O)N([C@H](C)CO)C[C@H](C)[C@@H](CN(C)C(=O)CC2CC2)O3)cc1,inactive
13,CN(C)CCCNC(=O)C[C@@H]1CC[C@H]2[C@H](COc3ccc(NC(=O)NC4CCCC4)cc3C(=O)N2C)O1,inactive
14,C[C@@H]1CN([C@@H](C)CO)C(=O)c2cc(NS(=O)(=O)c3ccccc3)ccc2O[C@@H]1CN(C)Cc1ccc(Oc2ccccc2)cc1,inactive
15,COc1ccc(S(=O)(=O)Nc2ccc3c(c2)CC(=O)N([C@@H](C)CO)C[C@H](C)[C@@H](CN(C)S(=O)(=O)c2cn(C)cn2)O3)cc1,inactive
16,C[C@@H]1CN([C@@H](C)CO)C(=O)c2cc(NC(=O)Nc3ccc(F)cc3)ccc2O[C@@H](C)CCCCO[C@H]1CN(C)CC1CCCCC1,inactive
17,C[C@@H]1CN([C@@H](C)CO)C(=O)c2cc(NC(=O)Nc3ccc(F)cc3)ccc2O[C@@H](C)CCCCO[C@@H]1CN(C)C(=O)CCCN(C)C,inactive
18,O=C(C[C@H]1CC[C@H]2[C@@H](COC[C@H](O)CN2C(=O)c2cccnc2)O1)NCc1ccc(-c2ccccc2)cc1,inactive
19,O=C(Nc1ccc(-c2nc3cc(NC(=O)c4ccccc4[N+](=O)[O-])ccc3o2)cc1)c1ccccc1[N+](=O)[O-],inactive
20,C[C@@H]1CCCCO[C@H](CN(C)Cc2ccc(Cl)c(Cl)c2)[C@@H](C)CN([C@@H](C)CO)C(=O)c2cc(NS(=O)(=O)c3cn(C)cn3)ccc2O1,inactive
21,C[C@H](CO)N1C[C@H](C)[C@H](CN(C)C(=O)Nc2ccc3c(c2)OCO3)OCCCC[C@H](C)Oc2ccc(NC(=O)CCCCCC(=O)Nc3ccccc3N)cc2C1=O,inactive
22,C[C@H](CO)N1C[C@H](C)[C@H](CN(C)C(=O)Nc2ccc(F)cc2)Oc2ccc(NC(=O)C3CC3)cc2CC1=O,inactive
